The values that follow come from PubChem BioAssay AID1822 (The Scripps Research Institute Molecular Screening Center, 2009).

Structures are written as SMILES. Where “and” joins values, the source holds several entries; their conditions need not be identical. Identical values can stand only once. Out of some 290,000 compounds screened, about 3,500 (1.2%) were called active. What follows is part of a selection rich in actives, with near analogues and random picks from the rest. A number with no mark means an inactive call.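 Rule for the calls: active = inhibition above the campaign mean inhibition over all tested compounds plus 3 SD (cut at about 28% in these data); inactive = the rest.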

In the test the test system is M18 aspartyl aminopeptidase (Plasmodium falciparum 3D7). Briefly: inhibition of P. falciparum M18 aminopeptidase – biochemical, QFRET, recombinant enzyme, primary screen (AID 1822).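 Note: 0% = plate median of test compound wells and 100% = 2 mM ZnCl2.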 The settings on record: recombinant PfM18AAP, H-Glu-NHMec fluorogenic cleavage; at 7.35 µM; hits give high values.
Usually inhibition stands for the relative decrease from the control value, in per cent. Take `Cc1ccc(/C=N/NC(=O)CSc2ccccn2)o1`: the inhibition is 5.97%.
As to `CCN(CC)c1ccc(/C=N/NC(=O)c2cnccn2)c(O)c1`, the inhibition was 9.64%.
Take `Cc1ccc(C(=O)c2c(NC(=O)c3ccncc3)sc3c2CCCC3)cc1`: the inhibition was -11.4%.
In the case of `CC1(C)CC(=O)C=C(Nc2ccccc2)C1`, the inhibition was -2.72%.
On to `Cc1ccc(S(=O)(=O)NNC(=O)Nc2cccc3ccccc23)cc1`, for which the inhibition was 10.5%.
On to `N#Cc1ccc(CSc2ncccn2)cc1`, for which the inhibition was 0.4%.
To `Cc1ccc(C)c(NC(=O)CSc2nc3c(oc4ccccc43)c(=O)n2-c2ccccc2)c1` belongs 2.4%; to `C=CCc1cccc(/C=N/NC(=O)COc2ccc(-n3cnnn3)cc2)c1O`, 11.8%.
As to `CC1CC(C)CN(CCCNC(=O)c2csc3c2CCCCC3)C1` (centres undefined), the inhibition was -10.4%.
The figure for `Cc1cc(OCc2cc(C(=O)NCc3cc(C(C)C)no3)no2)cc(C)c1Cl` is -17.4%; for `ONC(=Nc1ccc(Cl)cc1)c1ccccc1Cl` it is 18.2%; for `CC(=O)N(c1ccc2oc(=O)sc2c1)S(=O)(=O)c1ccc(C)cc1` it is 32.7% (active).
The figure for `CC(C)OC(=O)c1c(NC(=O)c2ccco2)sc2c1CCCC2` is -7.19%; for `CCc1ccc(C(=O)COC(=O)c2ccco2)cc1` it is 1.62%; for `COc1ccc(Nc2cc(Sc3ccc(OC)cc3)ncn2)cc1` it is 2.95%.
On to `COc1ccc(N2CCN(C(=O)CN3C(=O)COc4ccccc43)CC2)cc1`, for which the inhibition is -6.46%.
For `CC(=O)Oc1ccc(N(C(C)=O)S(=O)(=O)c2ccc3ccccc3c2)cc1Br`, the inhibition was -1.42%.
With `CC(C)(C)NC(=O)NC(=O)COC(=O)C1c2ccccc2Oc2ccccc21`, the inhibition is 6.75%.
Take `COc1ccc(NC(=O)c2sc3nc(C)nc(N4CCN(c5ccccn5)CC4)c3c2C)c(OC)c1`: the inhibition was -4.65%.
To `COc1ccc(C(=O)NNC(=O)c2cnccn2)cc1[N+](=O)[O-]` belongs 28.7% (active).
For the compound `Oc1c(C(c2ccco2)N2CCC3(CC2)OCCO3)sc2ncnn12` (centres undefined), the inhibition is 35.8% (active).
As for `N#Cc1ccc(C(c2nnnn2CCc2ccccc2)N2CCCCCC2)cc1` (centres undefined), the inhibition is -9.05%.
As to `CCOc1ccc(C(=O)Nc2ccc(S(=O)(=O)NCC3CCCO3)cc2)cc1OCC` (centres undefined), the inhibition is -11.8%.
On to `Cc1c(C)n(Cc2ccc(Cl)cc2)c2ccc(C(=O)NCCCN3CCOCC3)cc12`, for which the inhibition is -3.58%.
For `O=C(Nc1ccccc1Cl)Nc1cccc2cccnc12`, the inhibition is 6.47%.
To `O=C(Nc1ccc(C(=O)NCc2ccccc2Cl)cc1)C1=CSCCO1` belongs 2.51%.
Take `CCC(C)NC(=O)C1c2ccccc2Oc2ccccc21` (centres undefined): the inhibition was -7.47%.
Consider `CCOC(=O)c1c(-c2ccccc2)oc2cc(Br)c(O)cc12`, for which the inhibition was -7.24%.
The figure for `NC(=O)C1CCN(C(=O)/C(=C/c2ccco2)NC(=O)c2ccccc2)CC1` is 35.1% (active).
The figure for `Cc1nnc(SCC(=O)NC2CCCC2)s1` is 5.86%.
To `COc1cccc(C(=O)NNS(=O)(=O)c2ccc(F)cc2)c1` belongs 10.3%.
As to `O=[N+]([O-])c1ccc(O)c(/C=N/Nc2ccccc2[N+](=O)[O-])c1`, the inhibition was -13%.
To `CN(C)c1ccc(-c2nnc(-c3cccnc3)o2)cc1` belongs 10.3%; to `Cc1nc2ccccc2c(=O)n1Cc1ccc([N+](=O)[O-])cc1`, -5.86%; to `COc1ccc(C)cc1Nc1nc(-c2c(C)[nH]c3ccccc23)cs1`, -5.8%.
For `CN(C)S(=O)(=O)c1ccc(N2CCCC2)c(C(=O)Nc2cccc(F)c2)c1`, the inhibition was -1.31%.
On to `O=C1CCN(CCc2ccccc2)CCN1CCOc1ccccc1`, for which the inhibition was 1.32%.
The figure for `O=C(CCN1c2ccccc2Sc2ccccc21)Nc1ccccc1` is 6.09%; for `CC(C)C1N=C2c3ccccc3N=C(SCC(=O)c3ccc(O)c(O)c3)N2C1=O` (centres undefined) it is 55.1% (active); for `Cc1cc(/C=C2\SC(=O)N(C)C2=O)c(C)n1-c1cccc(C(=O)O)c1` it is 7.23%.
For the compound `CCOC(=O)c1c(-c2ccccc2)oc2cc(Br)c(O)c(C=O)c12`, the inhibition was 28.4% (active).
Consider `Cc1ccccc1OCCOc1ccc([N+](=O)[O-])cc1/C=N/n1cnnc1`, for which the inhibition is 6.71%.
Take `Cc1nc2nc[nH]n2c(=O)c1C/C=C/c1ccccc1`: the inhibition was 41.7% (active).
For `Oc1ccc(/C=N/Nc2ccc(C(F)(F)F)cn2)cc1O`, the inhibition was 34.4% (active).
For the compound `Cc1ccsc1/C=N/n1c(=S)[nH]nc(C)c1=O`, the inhibition is 2.51%.
As for `c1ccc2sc(NN=C3CCCC3)nc2c1`, the inhibition was 43.7% (active).
As to `Cc1cc(C)c(S(=O)(=O)Nc2c(C)n(C)n(-c3ccccc3)c2=O)cc1[N+](=O)[O-]`, the inhibition is 1.79%.
The figure for `Cc1cc(-c2ccc(/C=N/n3cnnc3)o2)c([N+](=O)[O-])cc1C` is 44.5% (active).
The figure for `Cc1ccc(C(=O)N/C(=C\c2ccco2)C(=O)N2CCSCC2)cc1C` is -11%; for `COc1ccc(NS(=O)(=O)c2cc(C(=O)Nc3ccccc3C(=O)O)ccc2C)cc1` it is 1.9%; for `Cc1ccc(C)c(NC(=O)CCC(=O)NNC(=O)c2cccs2)c1` it is -0.77%.
In the case of `COc1ccc(Cl)cc1NC(=O)CN1CCN(C(=O)N2CCOCC2)CC1`, the inhibition was -7.2%.
On to `O=C(CCC1CCN(C(=O)c2cccc(Cl)c2F)CC1)Nc1ccccc1`, for which the inhibition is 4.45%.
To `O=c1[nH]n2c(=O)c3c([nH]c2c1N=Nc1ccccc1)CCC3` belongs 31.3% (active).
Take `COc1ccc(S(=O)(=O)Nc2ccc(S(=O)(=O)N3CCCCC3)cc2)cc1OC`: the inhibition is 4.79%.
On to `COc1cc(/C=N/Nc2ccc(C)cc2)cc(Br)c1O`, for which the inhibition is 18.2%.
Regarding `CC(C)Cn1c(=O)c2ccccc2n2c(CCC(=O)NCc3ccccn3)nnc12`, the inhibition is -6.62%.
In the case of `O=C(CO/N=C/c1ccccc1O)NNC(=O)c1ccccc1Cl`, the inhibition was 43.1% (active).
Turning to `CC(=O)Oc1ccc(-c2cccc(C(=O)N3CCCCC3)c2)cc1`, the inhibition is 0.56%.
On to `CC1=C(C)C(=O)OC(C(C)C2CCC3C4CC=C5CC(OC6OC(COC7OC(CO)C(O)C(O)C7O)C(O)C(O)C6O)CC(O)C5(C)C4CCC23C)C1` (centres undefined), for which the inhibition is 3.15%.
Consider `COc1ccc(/C=N/Nc2nc3ccccc3o2)cc1OC`, for which the inhibition was 56.5% (active).
In the case of `CCOc1ccccc1/C=N/Nc1nc2ccccc2o1`, the inhibition was 2.76%.
With `CCC(C)(C)NC(=O)C1c2ccccc2Oc2ccccc21`, the inhibition was 0.98%.
For the compound `Cc1nc([N+](=O)[O-])nn1C12CC3CC(CC(Br)(C3)C1)C2`, the inhibition was 13.9%.
On to `C/C(=N\NC(=O)c1ccc(C)cc1)C1C(=O)c2ccccc2C1=O`, for which the inhibition is 9.83%.
As to `CC1CCN(S(=O)(=O)c2ccc3c(ccn3CC(=O)O)c2)CC1`, the inhibition was 4.44%.
The figure for `O=C(c1ccc(Cl)c(S(=O)(=O)N2CCCCC2)c1)N1CCCCCC1` is -4.84%.
Turning to `CCc1nn(CCCN2CCN(c3cccc(Cl)c3)CC2)c(=O)n1CCOc1ccccc1`, the inhibition is 8.14% and 7.54%.
In the case of `C=CCOc1ccccc1NC(=O)CN1C(=O)CNC1=O`, the inhibition was -12.8%.
As to `CCCC(C)NC(=O)C1CCN(C(=O)C2CC(=O)N(c3ccc(C)cc3)C2)CC1` (centres undefined), the inhibition is -1.18%.
For the compound `O=C(Oc1ccccc1C(=S)N1CCCCC1)c1cc([N+](=O)[O-])cc([N+](=O)[O-])c1`, the inhibition was 13.9%.
Consider `CC(C)(C)c1ccc(C(=O)N2CCC(C(=O)N3CCCCC3)CC2)cc1`, for which the inhibition is -4.18%.
Regarding `Cc1[nH]n(-c2ccccc2)c(=O)c1/C=N/NC(=O)c1ccoc1C`, the inhibition is -3.48%.
The figure for `Cc1ccc(-c2noc(CC(c3ccccc3)c3ccccc3)n2)cc1` is 34.4% (active); for `CC(=O)N/N=C/c1cc2c(cc1[N+](=O)[O-])OCO2` it is 6.95%.
Take `COc1cc(CC(=O)N2CCC(n3nccc3NC(=O)C3CC3)CC2)cc(OC)c1OC`: the inhibition is 1.44%.
Regarding `NC(=S)N/N=C/c1coc2cc(Cl)ccc2c1=O`, the inhibition is 50.2% (active).
Take `CC1CN(C(=O)CCC(=O)NCCCN2CCC(Cc3ccccc3)CC2)c2cc(Cl)ccc2O1` (centres undefined): the inhibition was -5.3%.
Turning to `CCCN1C2CCCC1CC(NC(=O)c1cccc(OC)c1)C2` (centres undefined), the inhibition is -5.08%.
On to `COc1cccc(C(=O)Nc2nnc(S(=O)(=O)N(C)c3ccccc3)s2)c1`, for which the inhibition was -1.4%.
For the compound `CCN1/C(=C/c2ccc3ccc(C)cc3[n+]2CC)Sc2ccccc21`, the inhibition was -2.79%.
As to `O=C(c1cccs1)N(Cc1cc2ccccc2[nH]c1=O)CC1CCCO1` (centres undefined), the inhibition is 2.59%.
The figure for `CCC1(CC)Cc2ccccc2-c2nc(CCl)[nH]c(=O)c21` is 2.03%.
In the case of `COc1ccc(C(=O)NNC(=S)NC(=O)c2ccccc2)cc1`, the inhibition was 8.59%.
For the compound `CCC(C)NC(=O)CSC1=Nc2ccccc2C2=NC(CCC(=O)NCc3ccco3)C(=O)N12` (centres undefined), the inhibition was -0.47%.
For the compound `COc1ccc(C(=O)NC2CC2)cc1OC1CCN(C/C=C/c2ccccc2)CC1`, the inhibition is -7.74%.
Turning to `CN(C)c1ccnc2sc(C(=O)c3ccccc3)c(N)c12`, the inhibition is 1.38%.
To `CCOc1ccccc1NC(=O)c1cccnc1` belongs -12.7%; to `Nc1c(C(=O)c2cccs2)sc2nsc(SCCN3CCCCC3)c12`, 28.8% (active); to `CCOC(=O)c1ccc(NC(=S)N2CCN(c3ccccn3)CC2)cc1`, 0.52%.
In the case of `S=c1[nH]nc(-c2ccco2)n1/N=C/c1ccccc1`, the inhibition is 19.4%.
To `CCN(CC)c1ccc2cc(C(N)=O)/c(=N\NC(=O)c3ccncc3)oc2c1` belongs 17.2%; to `COc1cccc2cc(-c3cc(=O)oc4cc(C)c(O)cc34)oc12`, 41.3% (active).
For `Oc1ccc(-c2csc(Nc3cccnc3)n2)cc1`, the inhibition was 55.7% (active).
